The text below walks through data of ChEMBL document CHEMBL4513216, “Probing the Open Global Health Chemical Diversity Library for Multistage-Active Starting Points for Next-Generation Antimalarials” (ACS Infect Dis, 2020).

The structures appear in SMILES notation. The campaign covered roughly 69,000 compounds. About 8,600 (12%) showed an effect of 50% or more. The full list was thinned out, with strong results kept by preference.

For the test, the system named is Plasmodium berghei. Description: Screen against P. berghei liver stage (PbLuc), transformed with Luciferase, at 10uM. To be noted: tested at 10 uM. It counts as functional, HepG2.
In the case of `Cc1ccc(S(=O)(=O)NC(=O)CCc2cscn2)cc1Cl`, the INHIBITION is 3.46%.

As to `O=C1CC2(CCSC2)C(=O)N1Cc1coc(-c2cccc(F)c2)n1` (stereo not drawn), the INHIBITION is given as 3.03%.

On to `CCc1noc(C(C)N2CCC(N3CCCC3)CC2)n1` (stereo not drawn), for which the INHIBITION was 50.4%.

As for `COc1cc(F)ccc1C(C(=O)O)N(C)CCN1CCCC1` (stereo not drawn), the INHIBITION is on record as 40.9%.

In the case of `Cc1ccc(O[C@@H]2C[C@H]3CN(C(=O)c4cccnc4)CCN3C2)cc1`, the INHIBITION is given as -2.25%.

For the molecule `COc1ccccc1C(=O)NC(c1ccccn1)C1CCC(CN)CC1` (stereo not drawn), the INHIBITION was 44.1%.

`c1ccc(N2CCN(Cc3cnc(C4CCCCO4)nc3)CC2)cc1` (stereo not drawn): the INHIBITION is given as 21.1%.

For `Cc1ccoc1CNCc1nnc2n1CC(C(F)(F)F)CC2` (stereo not drawn), the INHIBITION came to 52.6%.

For `Oc1nc(N2CCOCC2)nc2c1CCN(Cc1cccc(F)c1)CC2`, the INHIBITION is on record as 54.5%.

On to `COc1ccc(OC)c(C2CCN(C(=O)C3CCC(O)CC3)C2)c1` (stereo not drawn), for which the INHIBITION was 25.5%.

Regarding `CN1CCC2(CC1)CN(CC1CC1)CC21CCNC1=O` (stereo not drawn), the INHIBITION was 22.3%.

With `CNC(=O)c1sc2ccccc2c1C1CCN(c2cc(C)nc(C)n2)C1` (stereo not drawn), the INHIBITION is reported as 74.9%.

Take `COCCN(C)Cc1cc(Cl)ccc1OCC(O)CN1CCCCCC1` (stereo not drawn): the INHIBITION is reported as 25.4%.

In the case of `CC(C)[C@@H]1CN(C(=O)c2ccc3c(c2)CCCO3)C[C@H]1NS(C)(=O)=O`, the INHIBITION was 71.1%.

For the molecule `Fc1ccc(CN2CCCC3(COCCN(Cc4c[nH]nn4)C3)C2)cc1` (stereo not drawn), the INHIBITION amounted to 61.5%.

On to `Cc1cc(CN2CCCC(CNC(=O)Cn3cccn3)C2)oc1C` (stereo not drawn), for which the INHIBITION was determined as 57.6%.

Take `CCOC(=O)CNC(=O)C1OC(c2ccccc2)=NN1C(C)=O` (stereo not drawn): the INHIBITION came out at -19.1%.

For the molecule `CC(=O)NC1Cc2ccc(S(=O)(=O)NCCNc3ccccn3)cc2C1` (stereo not drawn), the INHIBITION came to -18.8%.

Take `O=C(Nc1cccc(CNCc2ccsc2)c1)C1CC1`: the INHIBITION was 21.8%.

For the molecule `Cn1cnnc1C1CCN(C(=O)c2cc3c(s2)CCC3)CC1`, the INHIBITION turned out to be 9.14%.

As to `Cc1ccccc1Cn1nnc2cc3c(cc2c1=O)OCCO3`, the INHIBITION came out at 37.5%.

Take `COc1ccc2c(c1)CCCN(C(=O)NCC1CCCO1)C2` (stereo not drawn): the INHIBITION came out at 37.4%.

For `Cc1ncncc1C(=O)N1CCCN(Cc2nccn2C(C)C)CC1`, the INHIBITION is recorded as -49.5%.

As to `CCN1CC2(CCN(C(=O)C(C)Oc3cccc(Cl)c3)CC2)OC1=O` (stereo not drawn), the INHIBITION came to 14.9%.

In the case of `CC(CC(=O)O)CC(=O)Nc1sc2c(c1C(N)=O)CCc1ccccc1-2` (stereo not drawn), the INHIBITION was 27.5%.

On to `O=C(c1ccco1)N1CCCC1C1CCN(Cc2ccccc2)CC1` (stereo not drawn), for which the INHIBITION stood at 21.3%.

In the case of `CCCN1CCC(c2nc3ccc(-c4ccncc4)cn3n2)CC1`, the INHIBITION is 16.8%.

In the case of `COc1ccc(CN(Cc2cncn2C)CC2CCCO2)cc1OC` (stereo not drawn), the INHIBITION is 15.9%.

For `COCC[C@]1(O)CCN(CC(=O)NCc2ccccc2C)C[C@H]1C`, the INHIBITION is listed as 46.3%.

`CC1CN(CC(=O)NC2CCCC2)CCN1c1ccc2nncn2n1` (stereo not drawn): the INHIBITION was found to be 50.4%.

Consider `CCN(C(=O)c1ccc2nnc(C3CCN(C(C)=O)C3)n2c1)C(C)C` (stereo not drawn), for which the INHIBITION is 50.3%.

`Cc1ccc(CN2C[C@@H]3[C@@H](C(=O)N4CCCC4)CCS(=O)(=O)[C@@H]3C2)cc1`: the INHIBITION is recorded as -10.9%.

On to `CCOc1ccccc1CNC(=O)N1CCC(Cc2cnn(C)c2)C1` (stereo not drawn), for which the INHIBITION turned out to be -12.45%.

Take `Cc1ccc(CN2CCC(n3cc(CN4CCC(O)CC4)nn3)CC2)s1`: the INHIBITION is recorded as 7.43%.

Regarding `OC(CNc1ncnc2c1CCNCC2)C(F)(F)F` (stereo not drawn), the INHIBITION was 13.6%.

As for `CC(C)Nc1ncnc2c1CCN(C(=O)c1ccc[nH]1)CC2`, the INHIBITION is given as 70.7%.

Regarding `Cc1cnn(CCCNC(=O)NCCS(=O)(=O)Nc2ccccc2)c1`, the INHIBITION is given as -4.4%.

As to `CC(C)N(C)Cc1ncn2c1CN(C(=O)C1CCCO1)CCC2` (stereo not drawn), the INHIBITION was 4.08%.

`C1CC(CO[C@@H]2CC[C@H]3[C@H]2OCCN3CC2CC2)CCO1`: the INHIBITION came to -11.6%.

Consider `Cc1nn2c(N3CCC(O)CC3)cc(-c3ccccc3)nc2c1C`, for which the INHIBITION turned out to be 41.8%.

For the molecule `Cc1ccc(N2CCC3(CC2)CCN(C2CCOCC2)CC3)nn1`, the INHIBITION came out at 58.7%.

`CC(C)NC(=O)C1CN(C(=O)COc2ccccc2)CC12CCOCC2` (stereo not drawn): the INHIBITION is given as 24.1%.

In the case of `Cc1noc(C)c1CNC(=O)Nc1ccc(N2CCOC(C)C2)cc1` (stereo not drawn), the INHIBITION was 5.94%.

On to `CC(C)OCCCN(Cc1ccncc1)Cc1cccc(F)c1`, for which the INHIBITION is 43.6%.

As for `O=C(CCOCC(F)(F)F)N1CCCC1c1noc(C2CC2)n1` (stereo not drawn), the INHIBITION was -21.5%.

For `CC(C)(C(=O)NCC(=O)NC1CC1)c1ccccc1F`, the INHIBITION came to 19.4%.

`c1coc(CN2CCO[C@H]3[C@H](OCC4CCCC4)CC[C@@H]32)c1`: the INHIBITION was found to be 47.4%.

For the molecule `Cc1cc(N2CCOCC2)ccc1NC(C)c1nc(C(C)(C)C)no1` (stereo not drawn), the INHIBITION stood at 14.9%.

Take `CN1CC2(CCN(C(=O)c3cc(-n4cccn4)ccc3Cl)CC2)OC1=O`: the INHIBITION is on record as 14.5%.

With `CS(=O)(=O)N1CCC(c2nnc3ccc(C(=O)NC4CCC4)cn23)C1` (stereo not drawn), the INHIBITION stood at 37.3%.

Take `O=C([C@H]1CCCO1)N1CC[C@H](O)[C@@H]1Cc1ccncc1`: the INHIBITION is 33.2%.

For `COc1cc(CN[C@@H]2COC[C@H]2Cc2cc(C)no2)cc(OC)c1`, the INHIBITION worked out at 40%.

On to `CC(C)n1cnnc1CN(C)C(=O)c1cccnc1O`, for which the INHIBITION stood at 18.6%.

Take `CC(NC(=O)C1CC1)C(=O)N(C)Cc1ccsc1` (stereo not drawn): the INHIBITION is 16.1%.

Take `CCN1CCC2(CCN(Cc3nccs3)CC2)C1=O`: the INHIBITION worked out at -28.8%.

Regarding `CC(C)n1ccnc1C1CCCN(c2nc3ccccc3s2)C1` (stereo not drawn), the INHIBITION was 61.2%.

For the molecule `CN(Cc1cc(C2CC2)on1)C(=O)C(c1cccnc1)N1CCCC1` (stereo not drawn), the INHIBITION was 48.9%.

Turning to `c1ncc2c(n1)CN(Cc1nc(-c3ccoc3)no1)CC2`, the INHIBITION is -21.87%.

Regarding `CNC(=O)c1sccc1S(=O)(=O)Nc1ccc(C)cc1`, the INHIBITION was found to be 61.1%.

Take `Cc1nc2c(C#N)cnn2c(C)c1CCC(=O)N(C)C(C)C(C)C` (stereo not drawn): the INHIBITION is on record as 62.8%.

In the case of `CC(=O)N1CC[C@H]2OCC[C@@H](C(=O)Nc3cccnc3C)[C@H]2C1`, the INHIBITION is given as -14.2%.

In the case of `CCC(=O)Nc1nnc(CCOc2ccccc2)s1`, the INHIBITION turned out to be -17.2%.

`O=C(c1cnnn1-c1ccccc1)N1CCCC(c2ccn[nH]2)C1` (stereo not drawn): the INHIBITION was determined as 12.9%.

In the case of `CCC(CN1CCOCC1)n1cncc1-c1ccc2c(c1)CCN2CC` (stereo not drawn), the INHIBITION stood at 61.9%.

As for `CCOC(=O)N1CCC(NC(=O)c2cccc(C3CCCNC3)c2)CC1` (stereo not drawn), the INHIBITION was 9.72%.

With `COc1cc(N2CC[C@H](O)[C@@H]2Cc2ccccc2)ncn1`, the INHIBITION was 75.4%.

Take `C=C(C)CNCC1(O)CCCN(Cc2ccc(F)c(F)c2)C1=O` (stereo not drawn): the INHIBITION was found to be 41.7%.

`O=C(COc1ccc(-n2cccn2)nn1)N1CCCC1`: the INHIBITION was determined as -66.4%.

For `CC(C)c1nn(C)c(Cl)c1CNCc1ccc(N(C)C)nc1`, the INHIBITION turned out to be 18.85%.

With `Cc1cc(C2CCN(C(=O)c3cnn(C)c3)CC2)ccn1`, the INHIBITION stood at -4.51%.

With `COc1ccccc1CN1CC(OC)CN(C(=O)CC(C)C)CC1=O` (stereo not drawn), the INHIBITION is 4.82%.

For `CCOCC(=O)Nc1cc(-c2cccc(F)c2F)n[nH]1`, the INHIBITION is recorded as 10.7%.

For `CN(C)CCN1C[C@@H]2CN(c3ccccc3)C[C@@H]2C1=O`, the INHIBITION is reported as 53.9%.
